Measured values published in paper PMC6919601, “Identification of Plasmodium dipeptidyl aminopeptidase allosteric inhibitors by high throughput screening” (PLoS ONE, 2019).
Screen size: about 110,000 compounds; about 230 (0.21%) showed an effect of 50% or more. The entries come from a sample that favours strong results as a whole.

These compounds were tested against DPAP1 (Plasmodium falciparum, UniProt Q8IIJ9) (assay: primary screen, percent inhibition; read by cleavage of a fluorogenic dipeptide substrate; higher = more effect of the substance).
Set-up: species or system P. falciparum D10 trophozoite lysates; single well
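Note: 30 min substrate incubation versus DMSO and 10 µM JCP410 controls.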

Sequence of DPAP1 (Q8IIJ9 whole entry, looked up): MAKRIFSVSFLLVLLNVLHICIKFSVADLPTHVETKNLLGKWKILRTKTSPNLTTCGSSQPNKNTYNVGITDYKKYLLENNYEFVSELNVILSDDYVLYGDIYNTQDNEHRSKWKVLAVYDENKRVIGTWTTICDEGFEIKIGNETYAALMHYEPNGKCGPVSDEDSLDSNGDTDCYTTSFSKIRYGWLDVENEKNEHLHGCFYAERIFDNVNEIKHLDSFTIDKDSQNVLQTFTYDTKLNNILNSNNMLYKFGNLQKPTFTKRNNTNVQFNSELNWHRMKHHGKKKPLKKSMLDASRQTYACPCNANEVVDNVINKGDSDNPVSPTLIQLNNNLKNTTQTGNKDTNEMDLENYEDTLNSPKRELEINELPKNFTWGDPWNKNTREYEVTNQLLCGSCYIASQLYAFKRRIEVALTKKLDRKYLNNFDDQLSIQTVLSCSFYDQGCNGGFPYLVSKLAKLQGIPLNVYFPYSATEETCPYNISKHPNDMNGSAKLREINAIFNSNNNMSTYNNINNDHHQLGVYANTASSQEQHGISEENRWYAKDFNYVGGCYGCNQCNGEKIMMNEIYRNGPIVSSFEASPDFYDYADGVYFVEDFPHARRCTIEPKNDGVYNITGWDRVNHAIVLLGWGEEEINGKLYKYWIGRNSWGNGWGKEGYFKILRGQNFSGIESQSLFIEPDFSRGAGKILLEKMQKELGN

Structure (SMILES) | % Inhibition @ 10 uM
CNS(=O)(=O)c1cn(CC(=O)NCc2ccccn2)cc1S(=O)(=O)NC | -7.87%
Cc1cccc(Oc2nc3ccccn3c(=O)c2/C=C(\C#N)c2nc3ccccc3[nH]2)c1 | 6.78%
Cc1nnc2c(NCc3ccc4c(c3)OCO4)nc3ccc(C(=O)c4ccccc4)cc3n12 | 79.7%
COc1ccc(Br)cc1C1CC(=O)N2CN(C3CCCCC3)CSC2=C1C#N (stereo not shown) | 60.2%
N=C(Cc1cccc2ccccc12)NOC(=O)c1cccs1 | 3.66%
O=C1c2cccc3cccc(c23)C(=O)N1CCN1CCN(S(=O)(=O)c2ccc(Cl)cc2)CC1 | 5.97%
c1ccc2c(Cc3nn[nH]n3)c[nH]c2c1 | 85%
Cc1nc2c(c(C)c1CCC(=O)N1CCN(C3CCCCC3)CC1)c(=O)n(C)c(=O)n2C | 52.7%
Oc1nc(SCc2ccccc2)nc(O)c1Cc1ccccc1 | -2.12%
c1ccc(CN2CCn3c4c(c5ccccc53)CCCC42)cc1 (stereo not shown) | -1.25%
CC1=C(C(=O)Nc2ccc(Br)cn2)C(c2ccccc2C)C2=C(O)CCCC2=N1 (stereo not shown) | 2.7%
O=C1c2cccnc2C(=O)N1Cc1ccc(S(=O)(=O)NCCc2ccc(Cl)cc2)s1 | -3.66%
CN1CSC2=C(C#N)C(c3ccc(Br)cc3)CC(=O)N2C1 (stereo not shown) | 43.4%
C/N=C1/S/C(=C\c2ccc(N3Cc4ccccc4C3)cc2)C(=O)N1C | -5.19%
CCOC(=O)C1=C(O)/C(=C\c2ccccc2OC)N=C1C | -1.6%
COCCNC(=O)CCN1C(=O)c2ccccc2Sc2ncccc21 | -2.97%
CC1=C(C(=O)OC2CCCC2)C(c2ccsc2)C2=C(O)CC(c3cccs3)CC2=N1 (stereo not shown) | 0.146%
N#Cc1c(C(F)(F)F)cc(-c2cccs2)nc1SCC(=O)O | 9.42%
CSc1ccc(C2CC(=O)N3CN(C)CSC3=C2C#N)cc1 (stereo not shown) | 75%

Structure (SMILES) | % Inhibition @ 10 uM
Nc1nnc(-c2ccc([N+](=O)[O-])cc2)s1 | -0.0369%
COc1ccc2cc3cc(C(=O)NCCN(C)C)oc3nc2c1 | -1.54%
N#CCCN1CCN(C2=NC(=O)/C(=C\c3ccc(-c4ccc(Cl)cc4)o3)S2)CC1 | -2.8%
CCC1CCc2c(sc(N)c2C#N)C1 (stereo not shown) | 11.8%
O=C(CC1(O)C(=O)Nc2ccc(Br)cc21)c1ccc2ccccc2c1 (stereo not shown) | 4.03%
COc1cccc(CN2CCN(Cc3cccc(C)c3)CC2)c1OC | -4.16%
COc1cc(-c2nnc3sc(/C=C/c4ccccc4)nn23)cc(OC)c1OC | 59.6%
CC(=O)N1CCN(C2CCc3ccccc3C2)CC1 (stereo not shown) | 0.217%
Brc1ccc(-c2cn3nc(C4CCCCC4)sc3n2)cc1 | -2.71%
Cc1nc2c(c(C)c1CCC(=O)N1CCC(C)CC1)c(=O)n(C)c(=O)n2C | -3.1%
CCOC(=O)/C=C(\C)N1N=C2c3cc(OC)ccc3CCC2C1c1ccccc1 (stereo not shown) | 2%
CS(=O)(=O)N(CC(=O)Nc1ccccc1)c1cccc(F)c1 | -10.1%
COc1ccccc1S(=O)Cc1ccc(C(=O)NCCc2ccc(Cl)cc2)o1 (stereo not shown) | -4.96%
Cc1onc(-c2ccccc2Cl)c1C(=O)NCc1ccc2c(c1)OCO2 | -6.92%
CCc1nnc(NC(=O)c2sc3nc(-c4cccs4)cc(C(F)(F)F)c3c2N)s1 | 0.487%
O=C(NC1CCCC1)N(Cc1ccc2c(c1)OCO2)C1CCN(Cc2ccccc2)CC1 | -1.41%
N#Cc1c(C(F)(F)F)cc(-c2cccs2)nc1S | 88.5%
CCCCN(C)C(=O)CCNC(=O)Cn1ccc2ccccc2c1=O | 7.85%
